Most compounds without a hit are left out; they make up all but 7.5% or so of the library.
Rab9 promoter act = activates the Rab9 promoter | Huh7 Rab9 promoter-luciferase reporter, luminescence, 24 h | Potency, µM (highest dose often 9.22 µM), inactives show at the top dose activation, negative = inhibition, usual class: activators | actives 2.8% (n = 320,000); further: % of control where 0% means no effect; nearly all actives have a fitted effect of over 60% in size
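Cells were plated at 1500 per well in reduced-serum medium with 10% FBS and left 2 h. Compound in DMSO was then added for 24 h at 37 °C. Reporter signal was read by luminescence after 10 min with luciferase detection reagent.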
ELG1 genotoxic = inducers of genotoxicity in HEK293T ELG1-luciferase cells | HEK293T ELG1-luciferase reporter, luminescence, 16 h | Potency, µM (series often up to 46 µM), inactives show at the top dose activity change, positive = activation, usual class: activators | actives 1.3% (n = 330,000) | AID 504466; further: % of control where 0% means no effect; nearly all actives have a fitted effect of over 60% in size
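Step 1: seed 2,000 HEK293T ELG1-luciferase cells per well. Step 2: add compound or DMSO, incubate 16 hr at 37 °C. Step 3: ONE-Glo, 30 min at room temperature, read luminescence.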
KinaseGlo FLuc = blocks Kinase-Glo luciferase, a counter-screen artifact. Potency, µM (doses to about 38.3 µM), without a hit: at the top dose activity change, negative = inhibition, most hits filed as inhibitors. Kinase-Glo luciferase, ATP luminescence, 8 min. AID 1379. actives 0.28% (n = 200,000); further: on the % scale 0 is the no-effect control and ±100 the full control effect; nearly all actives have a fitted effect of over 60% in size
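Substrate mix (final 50 mM imidazole pH 7.2, 50 mM KCl, 7 mM MgCl2, 10 uM ATP, 0.01% Tween 20, 0.05% BSA) plus pin-tool compound, then Kinase-Glo detection mix; 8 min ambient, luminescence read.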
SMN2 splice enh = increases expression of the SMN2 splice variant; HEK293 SMN2-luciferase splicing reporter, luminescence, 30-36 h; Potency, µM (titrated, usually from 46.1 µM), for inactives: at the highest dose activity change, positive = activation, hits mostly activators; actives 2.8% (n = 210,000); AID 1458; further: % of control where 0% means no effect; nearly all actives have a fitted effect of over 55% in size
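HEK293 cells carry an SMN2 minigene-luciferase reporter in which exon 7 inclusion puts luciferase in frame. Cells were seeded at 2000 cells/well, attached for 10-12 hours, then exposed to compounds for 30-36 hours at 37C before ONE-Glo luminescence.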
FLuc counter = firefly luciferase modulation, counter-screen for miR-21 project; Potency, µM (top dose mostly 57.5 µM), for the others: at the top dose activity change, negative = inhibition, most hits filed as inhibitors; purified FLuc, Km substrates, luminescence inhibition; P08659; actives 6.9% (n = 360,000);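 further: plate controls were vehicle for no effect and reference inhibitor for full effect; nearly all actives have a fitted effect of over 55% in size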
Target sequence (P08659 whole entry, looked up): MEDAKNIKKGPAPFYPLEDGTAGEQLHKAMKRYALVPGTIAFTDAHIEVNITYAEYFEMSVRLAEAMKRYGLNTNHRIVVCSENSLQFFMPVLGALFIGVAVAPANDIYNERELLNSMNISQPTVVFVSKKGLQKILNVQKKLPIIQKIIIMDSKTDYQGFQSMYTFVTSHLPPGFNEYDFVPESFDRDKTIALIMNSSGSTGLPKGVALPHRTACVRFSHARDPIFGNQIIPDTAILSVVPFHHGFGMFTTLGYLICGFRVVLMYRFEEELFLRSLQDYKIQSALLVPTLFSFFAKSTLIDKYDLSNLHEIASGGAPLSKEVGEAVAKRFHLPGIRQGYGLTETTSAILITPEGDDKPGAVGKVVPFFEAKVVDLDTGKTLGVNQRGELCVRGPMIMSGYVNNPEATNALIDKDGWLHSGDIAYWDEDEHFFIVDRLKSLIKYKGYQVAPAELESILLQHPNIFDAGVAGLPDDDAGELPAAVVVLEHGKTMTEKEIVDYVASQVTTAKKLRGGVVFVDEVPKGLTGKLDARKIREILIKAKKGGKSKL
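Biochemical qHTS of compounds, final roughly 60 µM downward over six points, against 10 nM purified firefly luciferase using Km concentrations of substrates (10 uM D-luciferin, 10 uM ATP) in Tris acetate pH 7.5 buffer; luminescence output.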
NPC1 promoter act = activates the NPC1 promoter; Huh7 NPC1 promoter luciferase reporter, 24 h; Potency, µM (series often up to 9.22 µM), without a hit: at the highest dose activation, usual class: activators; actives 2.4% (n = 320,000); further: % of control where 0% means no effect; nearly all actives have a fitted effect of over 60% in size
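Cells: Huh7 expressing luciferase under the NPC1 promoter, 1500/well. Seeded 2 h, compound added, incubated 24 h at 37 °C. Luciferase reagent, 10 min ambient, then luminescence.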
Numbers without * were called inactive; ? = inconclusive; . = no result given; [ ] = remark or other dose. The call rests on the fitted dose curve; in most records, active means well fitted curve in the direction sought with a large enough effect; inconclusive means small, poorly fitted or top-dose-only effect, or another doubt; inactive means no such curve, though single readings can be large; an effect the other way counts as inactive or inconclusive. Potency means the concentration at half of the fitted maximal effect.

SMILES | Rab9 promoter act | ELG1 genotoxic | KinaseGlo FLuc | SMN2 splice enh | FLuc counter | NPC1 promoter act
O=C(Nc1ccncc1)c1ccccc1Cl | -5% | -6% | . | . | -11% | -1%
Cc1cc(NS(=O)(=O)c2ccc(NC(=O)/C=C/c3c(F)cccc3Cl)cc2)no1 | 0% | 5% | . | . | ? | 1%
N#CC1=C2C=Cc3ccccc3N2CCCC1=O | 2.8µM* | ? | -15% | 23% | 11µM* | 2.2µM*
Cc1ccc(N2C(S)=C(C#N)C(=O)NC2c2cccs2)cc1 (centres undefined) | 1% | -1% | 0% | 4.5µM* | -16% | 0%
C/C(=N/NC(=O)OC(C)(C)C)c1ccco1 | 2.5µM* | ? | -24% | 14µM* | 19µM* | ?
O=C(NCCc1csc(-c2ccc(C(F)(F)F)cc2)n1)c1ccc(F)c(F)c1 | . | . | . | . | -17% | .
COc1ccc(NC(=O)CSc2ccc(C)cc2)cc1 | 27% | ? | 1% | 8% | 21µM* | ?
Cc1c(NC(=O)Nc2ccc3c(c2)OCO3)cccc1[N+](=O)[O-] | ? | 14% | . | . | ? | 3.2µM*
CCCSc1nn2c(=O)c3ccccc3nc2s1 | 2µM* | 2.9µM* | -16% | 35µM* | 7.6µM* | 4µM*
COc1ccc(/C=C/C(=O)N2CCC(c3ccccc3)C2)cc1 (centres undefined) | 0% | 2% | 1% | 4% | 19µM* | 6%
CN(C)c1ccc(/C=N/NC(=O)c2cccc(N3CCCC3=O)c2)cc1 | 15% | 9% | -8% | 4% | 11µM* | 4%
O=C(NC(=S)NCCO)c1sc2ccccc2c1Cl | 2.8µM* | ? | -2% | 13µM* | 6µM* | ?
COc1ccc(OC)c(CNC(=O)c2ccc(C)c(NC(=O)c3nsc4ccccc34)c2)c1 | . | . | . | . | -5% | .
Cc1ccc(/C=C/C(=O)Nc2nccs2)o1 | 1.8µM* | ? | -4% | 11µM* | 8.5µM* | 2.8µM*
COc1ccc(Br)cc1S(=O)(=O)Nc1cc(-c2cn3ccccc3n2)ccc1C | . | . | . | -3% | ? | .
C=CCc1c(C)nc(-c2ccccc2)nc1N/N=C/c1ccccc1 | -3% | 1% | 0% | 9% | 9.5µM* | 0%
COc1cccc(C(=O)Nc2ccc3nc(SCCOc4ccccc4)sc3c2)c1 | . | . | . | . | -1% | .
O=[N+]([O-])c1cccc(/C=N/N2CCN(c3ccccn3)CC2)c1 | 3.2µM* | 17% | . | . | ? | ?
O=C(O)C=C1CCN(c2ncc(C(F)(F)F)cc2Cl)CC1 | ? | 8% | -2% | 14% | 19µM* | ?
COc1cc(-c2nnc(SCc3c(F)cccc3Cl)o2)cc(OC)c1OC | 0% | 1% | -3% | 4% | 0% | -2%
CC(C)OC(=O)c1ccc(NC(=S)NC(=O)c2cncc(Br)c2)cc1 | -5% | 0% | . | . | -11% | -1%
COc1ccc(Nc2nnc(SCC(=O)NC3CC3)s2)cc1 | -3% | 5% | . | . | 19µM* | -4%
O=C(NC1CCCCC1)C(=S)NCc1ccccc1 | ? | 17% | -1% | ? | 21µM* | ?
O=[N+]([O-])c1ccc(/C=N/Nc2ncc(-c3ccccc3)cn2)cc1 | -3% | 6% | -1% | 0% | -2% | -3%
COC(=O)c1ccc(-c2nc3ccccc3[nH]2)cc1 | 0.5µM* | ? | ? | 8.9µM* | 1.7µM* | 0.71µM*
SMILES | Rab9 promoter act | ELG1 genotoxic | KinaseGlo FLuc | SMN2 splice enh | FLuc counter | NPC1 promoter act
CCC(=O)N(C)CCc1cc2c(c(OC)c1/C=N/NC(=O)c1ccccc1O)OCO2 | -9% | 2% | 0% | -15% | -19% | -2%
COc1ccc(-n2nc(C(=O)NCC(=O)N3CCOCC3)c3ccccc3c2=O)cc1OC | -1% | -5% | . | . | 24µM* | -5%
Cc1ccc(/C=N/Nc2cccc(C(=O)O)c2)s1 | 0.089µM* | ? | 2% | 0.25µM* | 0.95µM* | 0.089µM*
COc1ccc(Nc2cc(C)c3ccccc3n2)cc1 | ? | ? | 3% | ? | 13µM* | 28%
CCc1ccc(NC(=O)C(=O)NCC(c2ccc3c(c2)OCO3)N2CCN(C)CC2)cc1 (centres undefined) | . | . | . | . | 0% | .
CCc1ccc(C(=O)COC(=O)CNC(=O)C2CCCCC2)cc1 | 25% | 3% | . | . | 0.85µM* | -1%
O=C(NNC(=O)c1ccc(O)cc1O)c1ccc(Cl)cc1 | 5% | ? | 2% | 14% | ? | 14%
CCC(C(=O)OCC(=O)NC(=O)c1ccccc1OC)c1ccccc1 (centres undefined) | -2% | -1% | . | . | ? | 1%
Nc1nonc1C(=O)N/N=C/c1ccc(-c2ccc(Cl)c(C(=O)O)c2)o1 | -3% | -6% | 1% | 14% | ? | -1%
CC(C)(C)c1ccc(C(=O)N2CCC(C(=O)NCc3ccco3)CC2)cc1 | 11% | 6% | -1% | 2.5µM* | -18% | 10%
C/C(=N\NC(=O)c1c(Cl)c(C)nn1C)c1ccc(NC(=O)c2ccncc2)cc1 | -3% | -2% | 0% | -57% | 4% | 1%
COc1ccc(OC)c(NC(=O)CCCCCn2nnc3ccccc3c2=O)c1 | -7% | -10% | . | . | -3% | -5%
COc1ccc(CNC(=O)Cn2c(=O)cc(-c3ccccc3)c3c(C)nn(C)c32)cc1 | . | . | . | . | -14% | .
Cc1ccc2nc(-c3ccc(Cl)c(NC(=O)COc4ccc([N+](=O)[O-])cc4)c3)oc2c1 | . | . | . | 16% | -9% | .
CC(=O)c1ccc(NC(=O)NNS(=O)(=O)c2ccc([N+](=O)[O-])cc2)cc1 | 11% | 1% | . | . | 4% | 0%
O=C(N/N=C/c1ccccc1)c1ccc2c(c1)OCO2 | 0.4µM* | ? | . | . | ? | 0.56µM*
CN(C)c1nc(NCc2ccccc2)nc(N/N=C/c2ccccc2F)n1 | 0% | -11% | 2% | -15% | -6% | -2%
Cc1ccc(NC(=O)c2cc3c(=O)[nH]c4ccccc4c3n2C)cc1F | . | . | . | -2% | -1% | .
CC1CN(C(=O)Nc2ccc3snnc3c2)c2ccccc21 (centres undefined) | 4% | ? | 0% | ? | 19µM* | -1%
Cc1nc2ccc(NC(=O)COc3ccccc3F)cc2s1 | ? | ? | -4% | ? | ? | 26%
CCOc1ccc(C(=O)Cc2cc3cccc(OC)c3oc2=O)cc1 | 1%[1.84 µM] | 3% | . | . | ? | 1%
O=C1/C(=C/c2cccs2)N=C(c2cccs2)N1Nc1ccccc1 | 10% | 2% | 1% | -7% | 24µM* | -3%
CCOC(=O)CCc1c(C(=O)OCC)[nH]c(CC)c1C(=O)OCc1ccccc1 | -4% | -9% | . | . | 3% | -2%
Nc1cccc(C#Cc2ccc3c(=O)c4ccccc4oc3c2)c1 | 0.56µM* | ? | . | . | ? | 18%
CCOc1ccc(C2/C(=C(\O)c3cccc(OC)c3)C(=O)C(=O)N2c2ccccn2)cc1OC (centres undefined) | -3% | 0% | . | . | 1% | 0%

Screens (PubChem BioAssay)
